Results filed as inconclusive are left out. Activity calls are given as the source filed them. The call rests on the fitted dose curve; in most records, active means well fitted inhibition curve with a large enough effect in the repeat runs; inconclusive means weak or mixed curves; inactive means no such curve, though single readings can be large or run the other way.
On the % scale 0 is the no-effect control and ±100 the full control effect; potency means the concentration at half of the fitted maximal effect.

Chain of Cytochrome P450 2C9 (Homo sapiens) (P11712 whole entry, looked up): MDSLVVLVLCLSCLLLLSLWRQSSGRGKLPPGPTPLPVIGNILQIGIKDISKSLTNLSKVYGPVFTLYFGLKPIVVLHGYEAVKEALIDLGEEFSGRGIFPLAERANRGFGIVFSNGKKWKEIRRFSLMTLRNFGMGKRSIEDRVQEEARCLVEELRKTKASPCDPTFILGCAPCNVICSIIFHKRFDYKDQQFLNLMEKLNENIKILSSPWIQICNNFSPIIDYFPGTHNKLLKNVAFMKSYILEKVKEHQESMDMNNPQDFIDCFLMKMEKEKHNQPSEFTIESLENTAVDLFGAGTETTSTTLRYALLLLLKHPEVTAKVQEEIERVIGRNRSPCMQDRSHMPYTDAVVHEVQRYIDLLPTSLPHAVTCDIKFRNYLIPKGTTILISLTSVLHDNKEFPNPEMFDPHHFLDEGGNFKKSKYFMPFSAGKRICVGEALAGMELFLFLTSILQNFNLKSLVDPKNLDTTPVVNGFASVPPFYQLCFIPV

In the assay the target is Cytochrome P450 2C9 (Homo sapiens) (UniProt P11712). As to the kind of experiment: Cytochrome P450 Family 2 Subfamily C Member 9 (CYP2C9) small molecule antagonists: luciferase reporter qHTS assay (AID 1671198). Further: nearly all actives have a fitted effect of over 50% in size. The settings on record: P450-Glo CYP2C9 enzyme assay, luciferin luminescence; series mostly up to 115 µM; activity change, negative = inhibition: at the top concentration. The gist of the method:
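CYP2C9 activity was measured with a P450-Glo proluciferin substrate. Enzyme–substrate mix was held with compound for 10 min at room temperature, then NADPH regeneration solution was added for 1 h at 37C. Luciferin product was read as luminescence.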
Background: Reporter assays use an easily measured gene product as a stand-in for the process of interest.
For `CCCCCCCC(=O)OCC`, the “activity change, negative = inhibition” value is -2.77% (inactive).

For the compound `CC(C)c1cccc(C(C)C)c1N1C(=O)c2ccc(O)cc2C1=O`, the Potency is 12.6 µM (active). On the same count and under the same terms, then `S=P(N1CC1)(N1CC1)N1CC1`, with 19.3 µM (active); and `C/C=C/c1ccc(OC)c(OC)c1`, with 35.6 µM (active). As to `CCCCOCC`, the “activity change, negative = inhibition” value is -3.55% (inactive). For `CCCCNc1c(C(=O)OCC)c(C)nc2c1cnn2CC`, the Potency was 27.5 µM (active).

In the case of `COC(=O)NCCC[Si](OC)(OC)OC`, the “activity change, negative = inhibition” value is -6% (inactive). On the same count and under the same terms, then `CC(=O)C=O`, with -0.404% (inactive). For the compound `CCN(CC)CCSC(=O)C(c1ccccc1)c1ccccc1`, the Potency is 17.4 µM (active). On the same count and under the same terms, the same measure for `Cc1oc(-c2ccccc2)nc1CCOc1ccc(C[C@H](Nc2ccccc2C(=O)c2ccccc2)C(=O)O)cc1`: 20 µM (active).

In the case of `Oc1ccc(-c2ccc(O)cc2)cc1`, the “activity change, negative = inhibition” value was 25.1% (inactive). The same measure, in the same setting: then `CC(CN(C)C)CN1c2ccccc2CCc2ccccc21` (stereo not drawn), with -14% [at 53 µM] (inactive). As for `CCN(CC)CCOc1ccc(C(O)(Cc2ccc(Cl)cc2)c2ccc(C)cc2)cc1` (stereo not drawn), the Potency was 38.9 µM (active).

Consider `CCC(C)C(=O)OC` (stereo not drawn), for which the “activity change, negative = inhibition” value is -0.328% (inactive).

Consider `CCC(C)c1ccccc1` (stereo not drawn), for which the “activity change, negative = inhibition” value is -19.5% (inactive). Same read-out and setting: then `CCOC(OCC)C(=O)c1ccccc1`, with -12.5% (inactive).

Turning to `Clc1ccc(C(Cn2ccnc2)OCc2ccsc2Cl)c(Cl)c1` (stereo not drawn), the Potency was 0.309 µM (active). On the same count and under the same terms, then `CCCCCCCCCC(=O)N(C)C`, with 40.5 µM (active).

The values are drawn from PubChem BioAssay (Tox21).
